In the library only some 3.4% were active in any assay of this set; here they are far more common.
MITF primary – inhibitors of human MITF. O75030. AlphaScreen MITF homodimerization, bead proximity signal. inhibition, % at 2.6 µM. 0.91% of 650,000 active. AID 1259374; in the data active means inhibition above about 50%;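 further: 0% = vehicle wells with protein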
FBW7 activator – activators of human E3 ligase FBW7 | Q969H0 | AlphaScreen FBW7–phospho-cyclin E peptide binding, activator screen | 0.13% of 650,000 active | AID 1259310 | normalized activity (activation), % at 26.1 µM; in the data active means normalized activity above about 1.9%;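 further: purified mutant Fbw7 with reduced substrate affinity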
Target sequence (Q969H0 whole entry, looked up): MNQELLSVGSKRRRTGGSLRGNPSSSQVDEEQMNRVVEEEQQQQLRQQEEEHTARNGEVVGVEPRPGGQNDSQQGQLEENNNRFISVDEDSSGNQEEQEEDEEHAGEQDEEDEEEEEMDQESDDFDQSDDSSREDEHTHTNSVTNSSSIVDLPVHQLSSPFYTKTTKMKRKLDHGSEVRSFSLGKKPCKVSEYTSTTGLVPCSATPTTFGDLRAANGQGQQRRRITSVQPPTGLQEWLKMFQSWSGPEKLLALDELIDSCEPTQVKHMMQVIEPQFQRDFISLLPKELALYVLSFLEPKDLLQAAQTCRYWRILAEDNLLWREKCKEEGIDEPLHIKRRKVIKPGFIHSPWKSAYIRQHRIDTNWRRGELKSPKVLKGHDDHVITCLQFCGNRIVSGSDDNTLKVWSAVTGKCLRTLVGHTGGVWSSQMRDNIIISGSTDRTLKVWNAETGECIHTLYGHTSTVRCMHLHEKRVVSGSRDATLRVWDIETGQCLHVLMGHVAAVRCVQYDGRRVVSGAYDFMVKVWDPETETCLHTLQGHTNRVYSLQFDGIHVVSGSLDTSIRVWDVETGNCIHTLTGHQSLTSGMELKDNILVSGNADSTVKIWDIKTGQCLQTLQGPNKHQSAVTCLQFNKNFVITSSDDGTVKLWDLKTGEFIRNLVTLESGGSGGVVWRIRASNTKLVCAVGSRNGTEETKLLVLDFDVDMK
TEAD-YAP block – TEAD-YAP interaction inhibition; AID 1259422; HEK-TIYL cells, TEAD-Gal4/YAP UAS-luciferase luminescence; 1.4% of 640,000 active; inhibition, % at 9.12 µM; in the data active means inhibition above about 32%;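 further: 0% = median of test compound wells and 100% = reference inhibitor wells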
GPR151 ag – activates the human receptor GPR151. Q8TDV0. PathHunter beta-arrestin GPR151 cells, luminescence. activation, % at 11.2 µM. 1% of 650,000 active; in the data active means activation above about 4.9%;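 further: 0% = median of compound wells and 100% = cells with positive control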
GPR151 confirm – confirmation of human GPR151 activators. activation, % at 11.2 µM. GPR151 PathHunter beta-arrestin cells, luminescence, 90 min; % of EA-reagent control over plate median. AID 1508609. 6,700 tested, under 10 active. shares compounds with GPR151 ag;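 active means mean percent activation across replicates above the confirmation screen cutoff of 4.91%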
GPR119 counter – activates human GPR119 in a GPR151 counter-screen; shares compounds with GPR151 ag; activation, % at 11.2 µM; 0.3% of 6,700 active; GPR119 PathHunter beta-arrestin cells, luminescence, 90 min; 0 = compound-well median, 100 = enzyme-acceptor control;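 active means mean percent activation in the counterscreen above 29.09%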;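 further: counterscreen on off-target GPR119 to flag nonselective hits from the GPR151 activator screen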
The depositor's hits bear a star; ! = not active in a repeat.

What do the screens show for `COC1=CC(=O)C[C@@H](C)[C@]12Oc1c(Cl)c(OC)cc(OC)c1C2=O`?
MITF primary: -6.7; FBW7 activator: 0.1; TEAD-YAP block: 42.9*!; GPR151 ag: 5.4*!; GPR151 confirm: 0.4; GPR119 counter: 2.0

What do the screens show for `CC(C)n1cnc2c(NCc3ccccc3)nc(Nc3ccc(-n4ccnc4)cc3)nc21`?
MITF primary: 14.3; FBW7 activator: -0.2; TEAD-YAP block: -5.7; GPR151 ag: 2.6

Results for CN1C(=O)[C@H]2CN(Cc3cnn(-c4cccc(Cl)c4)c3)CCN2C(=O)[C@@H]1Cc1ccccc1 ?
MITF primary: -8.7; FBW7 activator: 0.1; TEAD-YAP block: -17.0; GPR151 ag: -0.7

What do the screens show for `CCC(C)NC(=O)C1C2C(=O)N(Cc3ccccc3)CC23C=CC1(C)O3` (stereo unspecified)?
MITF primary: 9.1; FBW7 activator: -0.1; TEAD-YAP block: 7.7; GPR151 ag: 8.7*; GPR151 confirm: -0.5; GPR119 counter: -7.9

What do the screens show for `CCOC(=O)c1cccc(Nc2nc(-c3ccccc3)nc3ccccc23)c1`?
MITF primary: 16.7; FBW7 activator: 0.2; TEAD-YAP block: 3.6; GPR151 ag: 5.9*; GPR151 confirm: 0.3; GPR119 counter: -0.6

What do the screens show for `CC(C)n1cnc2c(NCc3cccc(C(F)(F)F)c3)nc(Nc3ccncc3)nc21`?
MITF primary: 19.6; FBW7 activator: 0.1; TEAD-YAP block: 2.5; GPR151 ag: 5.9*; GPR151 confirm: 0.3; GPR119 counter: 3.4

How did CSc1ccc(C(Nc2ccccn2)c2ccc3ccc(C)nc3c2O)cc1 (stereo unspecified) do in these assays?
MITF primary: 1.2; FBW7 activator: -0.2; TEAD-YAP block: 21.1; GPR151 ag: 0.1

What do the screens show for `CC(C(=O)Nc1cccc([N+](=O)[O-])c1)N1C(=O)C2C3C=CC(C4CC34)C2C1=O` (stereo unspecified)?
MITF primary: 8.7; FBW7 activator: 0.1; TEAD-YAP block: -1.3; GPR151 ag: 8.6*; GPR151 confirm: -0.3; GPR119 counter: -9.3

Results for O=C1NC2(CCN(Cc3ccc4nccnc4c3)CC2)Oc2ccccc21 ?
MITF primary: -4.8; FBW7 activator: 0.3; TEAD-YAP block: 4.0; GPR151 ag: 5.0*; GPR151 confirm: -0.8; GPR119 counter: -11.5

What do the screens show for `O=C(O)c1ccc(Cn2c(SCc3cc(=O)n4cc(Br)ccc4n3)nc3ccsc3c2=O)cc1`?
MITF primary: 5.3; FBW7 activator: 0.0; TEAD-YAP block: -17.8; GPR151 ag: 7.3*; GPR151 confirm: 0.7; GPR119 counter: 16.0

What do the screens show for `COCCn1c(C)cc(/C=N/NC(=O)CC23CC4CC(CC(C4)C2)C3)c1C`?
MITF primary: 6.7; FBW7 activator: 0.2; TEAD-YAP block: 1.8; GPR151 ag: -0.4

Results for CC(=O)Nc1cccc(C(=O)NCCc2nc3ccccc3[nH]2)c1 ?
MITF primary: -2.5; FBW7 activator: -0.1; TEAD-YAP block: -1.2; GPR151 ag: 0.5

Results for N#Cc1ccc(C(=O)Nc2ccccc2N2CCCC2)c(F)c1 ?
MITF primary: 0.9; FBW7 activator: -0.1; TEAD-YAP block: -4.5; GPR151 ag: 13.8*; GPR151 confirm: 0.4; GPR119 counter: 6.3

How did COCCCNS(=O)(=O)c1cc2c3c(c1)CC(=O)N3CCC2 do in these assays?
MITF primary: -0.2; FBW7 activator: -0.2; TEAD-YAP block: 3.9; GPR151 ag: 0.9

What do the screens show for `Cc1cc(C(=O)NC(C)C(=O)O)cc(C)c1[N+](=O)[O-]` (stereo unspecified)?
MITF primary: 0.1; FBW7 activator: 0.0; TEAD-YAP block: 2.3; GPR151 ag: 5.0*; GPR151 confirm: 0.3; GPR119 counter: 0.1

Results for COc1ccc(Cl)cc1NC(=O)Cn1nc2n(C)c3ccccc3n2c(=O)c1=O ?
MITF primary: -1.1; FBW7 activator: 0.5; TEAD-YAP block: 3.6; GPR151 ag: -0.4

How did Cn1c(SCc2ccccc2)nnc1C1CCCN1C(=O)c1ccc2c(c1)OCO2 (stereo unspecified) do in these assays?
MITF primary: -15.5; FBW7 activator: -0.1; TEAD-YAP block: -2.1; GPR151 ag: 5.9*; GPR151 confirm: -0.6; GPR119 counter: -6.7

How did O=C(O)C1C2C=CC(C2)C1C(=O)N1CCc2ccccc2C1 (stereo unspecified) do in these assays?
MITF primary: -0.9; FBW7 activator: 0.0; TEAD-YAP block: -2.6; GPR151 ag: 4.5

Results for O=C(Nc1ccnn1C1CCN(Cc2ccccc2OCCO)CC1)c1cccc(F)c1 ?
MITF primary: -10.0; FBW7 activator: 0.0; TEAD-YAP block: -6.3; GPR151 ag: 5.9*; GPR151 confirm: 0.5; GPR119 counter: -3.1

What do the screens show for `COc1cccc(OC)c1C(=O)Nc1c(C)n(C)n(-c2ccccc2)c1=O`?
MITF primary: -5.1; FBW7 activator: 0.0; TEAD-YAP block: 2.3; GPR151 ag: 2.1

What do the screens show for `CCOc1ccccc1NC(=O)CCNS(=O)(=O)c1cc(Br)cnc1N`?
MITF primary: 21.7; FBW7 activator: 0.1; TEAD-YAP block: 3.0; GPR151 ag: 0.2

Results for COc1ccccc1C(=O)N1CCN(Cc2ccc3ccccc3c2)CC1 ?
MITF primary: 45.4; FBW7 activator: -0.4; TEAD-YAP block: 21.7; GPR151 ag: 0.3

What do the screens show for `COCCNCCCOc1c(C)cccc1C(C)(C)C`?
MITF primary: 18.6; FBW7 activator: 0.1; TEAD-YAP block: 5.0; GPR151 ag: 0.5

How did COC(=O)C1=C(C(=O)OC)[C@@H]2N(Cc3ccccc3)c3ccccc3[C@@]23C[C@@H](CO)N=C3N1 do in these assays?
MITF primary: -5.8; FBW7 activator: 0.5; GPR151 ag: 6.8*; GPR151 confirm: 0.1; GPR119 counter: -1.0

Results for O=C(c1nccs1)C1CCN(C(=O)C2CC(=O)N(C3CCCCC3)C2)CC1 (stereo unspecified) ?
MITF primary: 9.3; FBW7 activator: 0.0; TEAD-YAP block: 3.6; GPR151 ag: 0.4

How did Oc1ccc(CCNc2nc(NCc3ccc4c(c3)OCO4)nc3c2ncn3C2CCCCC2)cc1 do in these assays?
MITF primary: 12.2; FBW7 activator: 0.2; TEAD-YAP block: -0.1; GPR151 ag: 17.2*; GPR151 confirm: 0.2; GPR119 counter: -2.4

How did CCCCCCC(=O)Oc1ccc(-c2cnc3ccccc3n2)cc1 do in these assays?
MITF primary: -0.9; FBW7 activator: 0.1; TEAD-YAP block: -3.8; GPR151 ag: -1.4

How did Cc1cc(C(=O)Nc2sc(C)c(C)c2C(N)=O)ccc1[N+](=O)[O-] do in these assays?
MITF primary: -7.9; FBW7 activator: 0.1; TEAD-YAP block: -44.5; GPR151 ag: 0.3

What do the screens show for `O=C(CCC1CCN(C(=O)C2=CCCCC2)CC1)Nc1ccccc1`?
MITF primary: -3.5; FBW7 activator: 0.1; TEAD-YAP block: 0.6; GPR151 ag: 5.3*; GPR151 confirm: 0.2; GPR119 counter: -5.3

How did CCSc1ccccc1C(=O)Nc1cc(F)cc(F)c1 do in these assays?
MITF primary: 10.7; FBW7 activator: 0.8; TEAD-YAP block: -17.2; GPR151 ag: 0.4
